Results from PubChem BioAssay (NCATS).
“And” between values parts separate entries of the source, which are not always exact repeats. Equal values may be shown once. Inconclusive results are not listed. The source made the active and inactive calls. Calls follow the shape of the dose curve; as a rule, active = well fitted curve in the direction sought with a large enough effect; inconclusive = small, poorly fitted or top-dose-only effect, or another doubt; inactive = no such curve, though single readings can be large; an effect the other way counts as inactive or inconclusive.

Columns and labels:
[1] = molecular target: Cytochrome P450 3A7 (Homo sapiens) (UniProt P24462); assay: Cytochrome P450 family 3 subfamily A member 7 (CYP3A7) small molecule antagonists: luciferase biochemical qHTS assay (AID 1963596); also: % is scaled to controls: 0 for no effect and ±100 for the full control effect; nearly all actives have a fitted effect of over 40% in size
Outline: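 Luminescence read-out (relative luminescence units) after 20 min with detection reagent, which stops the reaction. Enzyme, proluciferin substrate and compound preincubated 10 min, RT; NADPH regeneration system then started 1 h reaction. Ketoconazole as positive control.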

[2] = Viability qHTS for spleen associated tyrosine kinase inhibitor (SYKi) drug resistant MV4-11 cells (AID 1963824); also: nearly all actives have a fitted effect of over 35% in size; also: potency is read from the fitted curve at half-maximal effect
Outline: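 SYK inhibitor-resistant MV4-11 AML cells, 500 per well, added to predispensed compounds and incubated 72 hr at 37 C, 5% CO2. Viability measured by CellTiter-Glo luminescence after 10 min at room temperature.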

[3] = Quantitative highthroughput screen to assess conditional lethalithy of NOMO1 cells grown in RPMI1640 with dialyzed fetal bovine serum (RPMI+ds) (AID 1963877); also: nearly all actives have a fitted effect of over 30% in size; also: potency is read from the fitted curve at half-maximal effect;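 as to Viability: series mostly up to about 46 µM; 100% = DMSO control wells and 0% = empty wells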
Outline: (§1)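 Each medium arm—HPLM with 10% dialyzed FBS, or RPMI1640 with 5 mM glucose and 10% untreated or dialyzed FBS—was screened against an 11-point, 3-fold compound titration for 48 h at 37 °C, with CellTiter-Glo luminescence as endpoint.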

[4] = Quantitative highthroughput screen to assess conditional lethalithy of P12 Ichikawa cells grown in Human Plasma-Like Medium with dialyzed fetal bovine serum (HPLM+ds) (AID 1963879); settings: Potency: viability; also: nearly all actives have a fitted effect of over 35% in size; also: potency is read from the fitted curve at half-maximal effect; as to Viability: series mostly up to about 46 µM
Outline: as §1

[5] = Quantitative highthroughput screen to assess conditional lethalithy of P12 Ichikawa cells grown in RPMI1640 with dialyzed fetal bovine serum (RPMI+ds) (AID 1963880); settings: Potency: P12-Ichikawa viability; also: nearly all actives have a fitted effect of over 35% in size; also: potency is read from the fitted curve at half-maximal effect;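 as to Viability: 100% = DMSO wells and 0% = empty wells on each plate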
Outline: as §1

[6] = Quantitative highthroughput screen to assess conditional lethalithy of P12 Ichikawa cells grown in RPMI1640 with untreated serum (RPMI+s) (AID 1963881); settings: Potency: viability; also: nearly all actives have a fitted effect of over 35% in size; also: potency is read from the fitted curve at half-maximal effect;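 as to Viability: series mostly up to about 46 µM; 100% = DMSO wells and 0% = empty wells without cells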
Outline: as §1

[7] = Cellular viability qHTS for adrenocortical cancer (ACC) cell line SW-13 (AID 1963989); settings: SW-13 ACC cells viability, CellTiter-Glo, 48 h; activity (max response): hits give low values; also: nearly all actives have a fitted effect of over 65% in size; also: potency is read from the fitted curve at half-maximal effect;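 as to activity (max response): cells grown in serum-free medium with ITS supplement; % is scaled to controls: 0 for no effect and ±100 for the full control effect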
Outline: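 Here, serum-free SW-13 cultures were dosed up to 46 uM. Following 48 h, ATP-dependent luminescence (CellTiter-Glo) reported viable cells, and logistic modeling produced IC50 values.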

[8] = Quantitative highthroughput screen to assess conditional lethalithy of NOMO1 cells grown in RPMI1640 with untreated serum (RPMI+s) (AID 1963876); also: nearly all actives have a fitted effect of over 35% in size; also: potency is read from the fitted curve at half-maximal effect;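 as to Viability: 100% = DMSO wells and 0% = empty wells without cells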
Outline: as §1

[9] = Quantitative highthroughput screen to assess conditional lethalithy of NOMO1 cells grown in Human Plasma-Like Medium with dialyzed fetal bovine serum (HPLM+ds) (AID 1963878); also: nearly all actives have a fitted effect of over 35% in size; also: potency is read from the fitted curve at half-maximal effect;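 as to Viability: 100% = DMSO wells and 0% = empty wells on each plate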
Outline: as §1

[10] = Cellular viability qHTS for adrenocortical cancer (ACC) cell line NCI-H295R (AID 1963990); also: nearly all actives have a fitted effect of over 60% in size; also: potency is read from the fitted curve at half-maximal effect;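 as to activity change, negative = viability loss: 0% = DMSO only wells and -100% = full killing with cytotoxic reference compound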
Outline: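 Viability of NCI-H295R after 48 h of treatment (final up to 46 uM) measured through cellular ATP luminescence.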

[11] = Quantitative highthroughput screen to assess conditional lethalithy of SEM cells grown in Human Plasma-Like Medium with dialyzed fetal bovine serum (HPLM+ds) (AID 1963882); also: nearly all actives have a fitted effect of over 35% in size; also: potency is read from the fitted curve at half-maximal effect; as to Viability: series mostly up to about 46 µM
Outline: as §1

[12] = Quantitative highthroughput screen to assess conditional lethalithy of SEM cells grown in RPMI1640 with unreated serum (RPMI+s) (AID 1963883); also: nearly all actives have a fitted effect of over 35% in size; also: potency is read from the fitted curve at half-maximal effect;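 as to Viability: 100% = DMSO wells and 0% = empty wells without cells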
Outline: as §1

[13] = Quantitative highthroughput screen to assess conditional lethalithy of SEM cells grown in RPMI1640 with dialyzed fetal bovine serum (RPMI+ds) (AID 1963884); also: nearly all actives have a fitted effect of over 35% in size; also: potency is read from the fitted curve at half-maximal effect;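 as to Viability: series mostly up to about 46 µM; 100% = DMSO control wells and 0% = empty wells without cells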
Outline: as §1

Cytochrome P450 3A7 (Homo sapiens), sequence (P24462 whole entry, looked up): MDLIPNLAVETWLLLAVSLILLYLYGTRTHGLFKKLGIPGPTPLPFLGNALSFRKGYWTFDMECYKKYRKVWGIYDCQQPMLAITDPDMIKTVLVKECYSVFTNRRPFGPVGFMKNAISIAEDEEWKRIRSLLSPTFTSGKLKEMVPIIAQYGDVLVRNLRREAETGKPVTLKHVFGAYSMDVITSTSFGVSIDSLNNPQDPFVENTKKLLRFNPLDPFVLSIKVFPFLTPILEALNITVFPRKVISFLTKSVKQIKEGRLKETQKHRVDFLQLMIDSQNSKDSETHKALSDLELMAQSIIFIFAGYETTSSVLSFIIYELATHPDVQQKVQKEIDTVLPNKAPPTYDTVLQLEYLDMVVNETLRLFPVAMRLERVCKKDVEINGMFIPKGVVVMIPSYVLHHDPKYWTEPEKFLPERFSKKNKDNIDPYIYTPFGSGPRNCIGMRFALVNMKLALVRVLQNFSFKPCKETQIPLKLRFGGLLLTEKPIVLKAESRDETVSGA

COc1cc2ncnc(Nc3cccc(I)c3)c2cc1OC
inactive: Potency [1]
active: Potency [2] 2.91 µM and 13 µM

CC(=O)N(O)CCCCCNC(=O)CCC(=O)N(O)CCCCCNC(=O)CCC(=O)N(O)CCCCCN
active: Potency [2] 5.9 µM | Potency [3] 0.0831 µM | Potency [4] 0.0047 µM | Potency [5] 0.0741 µM | Potency [6] 0.0588 µM | Potency [7] 28.2 µM
inactive: Potency [1]

CCOC(=O)c1ncn2c1CN(C)C(=O)c1cc(F)ccc1-2
inactive: Potency [1] | Potency [2] | Potency [8] | activity (max response) [7] 10.7% and 8.93% | Potency [10]
active: Potency [9] 20.9 µM | Potency [4] 3.72 µM

C[C@@H]1CN(c2c(F)c(N)c3c(=O)c(C(=O)O)cn(C4CC4)c3c2F)C[C@H](C)N1
inactive: Potency [1] | Potency [2] | Potency [8] | Potency [3] | Potency [4] | activity (max response) [7] -1.88% | Potency [10]

CCN(CCO)CCCC(C)Nc1ccnc2cc(Cl)ccc12 (centres undefined)
inactive: activity change, negative = inhibition [1] 10.6% [at 4.83 µM] | viability, % of control [2] 88.8% [at 4.97 µM] | activity (max response) [7] 4.84% and 9.37% | activity change, negative = viability loss [10] 1.42% [at 3.81 µM] and 0.71% [at 3.81 µM]
active: Potency [8] 10.5 µM | Potency [4] 4.18 µM | Potency [6] 10.5 µM

COc1cc2c(Oc3ccc(-c4cnc(Nc5ccc(F)cc5)n(C)c4=O)cc3F)ccnc2cc1OCCCN1CCOCC1
active: Potency [2] 58 nM and 29.5 nM | Potency [3] 23.5 µM | Potency [9] 20.9 µM | Potency [11] 0.166 µM | Potency [12] 1.05 µM | Potency [13] 0.0833 µM | Potency [7] 15.8 µM | Potency [10] 3.98 µM
inactive: Potency [1]

Cc1nc2sc(C(=O)NCc3ccncc3)c(N)c2c(C)c1Cl
inactive: Potency [1] | Potency [2]

N[C@@H](C(=O)N[C@@H]1C(=O)N2C(C(=O)O)=C(Cl)CS[C@H]12)c1ccccc1
active: Potency [2] 0.686 µM
inactive: activity change, negative = inhibition [1] -8.83% [at 11.5 µM] | Potency [8] | Potency [3] | Potency [4] | Potency [5] | Potency [6] | Potency [11] | Potency [12] | Potency [13] | activity (max response) [7] 7.53% | activity change, negative = viability loss [10] -18.4% [at 9.17 µM]

Cn1c(=O)n(-c2ccc(C(C)(C)C#N)cc2)c2c3cc(C#Cc4cccnc4)ccc3ncc21
active: Potency [2] 0.0447 µM
inactive: Potency [1]

Cn1c(NCCN(CCO)CCCc2ccc([N+](=O)[O-])cc2)cc(=O)n(C)c1=O
inactive: Potency [1] | Potency [2] | Potency [8] | activity (max response) [7] 5.91% and 4.46% | Potency [10]

O=c1cc(N2CCN(c3cccc(C(F)(F)F)c3)CC2)[nH]c(=O)n1C1CCCCC1
inactive: Potency [1] | Potency [2]

CC(C)c1noc(N2CCC(COc3ccc(-c4ccc(S(C)(=O)=O)cc4)nc3)CC2)n1
inactive: Potency [1] | Potency [8] | Potency [3] | Potency [9] | Potency [4] | Potency [5] | Potency [6] | Potency [11] | activity (max response) [7] -1.34% | Potency [10]
active: Potency [2] 5.25 µM

N=C(N)c1ccc2cc(OC(=O)c3ccc(N=C(N)N)cc3)ccc2c1
active: Potency [2] 18.6 µM
inactive: Potency [1] | Potency [4] | Potency [11] | Potency [12] | Potency [13] | activity (max response) [7] -32.1%

CC1COc2c(N3CCN(C)CC3)c(F)cc3c(=O)c(C(=O)O)cn1c23 (centres undefined)
inactive: Potency [1] | Potency [8] | Potency [3] | Potency [9] | Potency [4] | Potency [5] | Potency [6] | Potency [11] | Potency [12] | Potency [13] | activity (max response) [7] 4.41% and 9.62%
active: Potency [2] 8.41 µM

O=C(O)c1cccnc1
active: Potency [8] 8.33 µM | Potency [3] 5.26 µM | Potency [5] 10.5 µM | Potency [11] 1.18 µM | Potency [12] 2.96 µM | Potency [13] 2.96 µM
inactive: Potency [1] | Potency [2] | Potency [10]

CCCNc1ccc2ncc(-c3ccc4[nH]ncc4c3)n2n1
active: Potency [2] 0.0116 µM
inactive: Potency [1]

NS(=O)(=O)c1cc2c(cc1Cl)NCNS2(=O)=O
inactive: Potency [1] | Potency [2] | Potency [8] | Potency [3] | Potency [9] | Potency [4] | Potency [5] | Potency [6] | Potency [11] | Potency [12] | Potency [13] | activity (max response) [7] 11.9% and 0.967%

CN(C)C/C=C/C(=O)Nc1ccc(C(=O)Nc2cccc(Nc3ncc(Cl)c(-c4c[nH]c5ccccc45)n3)c2)cc1
inactive: Potency [1]
active: Potency [2] 10.3 nM and 18.6 nM | Potency [8] 0.331 µM | Potency [3] 0.263 µM | Potency [9] 0.263 µM | Potency [4] 0.331 µM | Potency [5] 0.331 µM | Potency [6] 0.331 µM | Potency [11] 0.209 µM | Potency [12] 0.186 µM | Potency [7] 0.282 µM | Potency [10] 0.562 µM

CCCCN(CCCC)CC(O)c1cc(Cl)cc2c1-c1ccc(Cl)cc1/C2=C/c1ccc(Cl)cc1 (centres undefined)
active: Potency [2] 18.8 µM
inactive: Potency [1]
